Results published in the supplement of paper PMC8975748.
Structures can show the parent of a compound that is named as a salt.

Tested on: Saccharomyces cerevisiae BY4741 SeMeCo community
Test: z-score of subpopulation abundance vs DMSO median, subpopulation auxotrophic for HLUM; higher = larger share of this subpopulation than in DMSO controls
Conditions: 10 µM; 24 h; SM minimal medium; subpopulation (auxotrophy): HLUM
Description: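 Fluorescent four-plasmid SeMeCo (self-establishing metabolically cooperating S. cerevisiae BY4741 community; plasmids pH-mRuby2, pL-mWasabi, pU-eCFP, pM-TagRFP657) was grown 24 h in minimal SM medium with each Selleck FDA-approved drug at 10 µM in 384-well plates. Cells were fixed and imaged by high-content confocal microscopy. For each auxotrophic subpopulation (and the prototroph), a z-score gives the deviation from the DMSO vehicle-control population median.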

Structure (SMILES) | z-score of subpopulation abundance
CCCNCC(O)COc1ccccc1C(=O)CCc1ccccc1 (stereo not given) [Propafenone HCl] | 0.05
CC(=O)OCC(COC(C)=O)OC(C)=O [Triacetin] | -0.48
C[C@@H](c1ncncc1F)[C@](O)(Cn1cncn1)c1ccc(F)cc1F [Voriconazole] | 16.5
CCCCN1CCCCC1C(=O)Nc1c(C)cccc1C (stereo not given) [Bupivacaine HCl] | -0.67
CCOc1cc(NC(C)=O)ccc1C(=O)OC [Ethopabate] | 2.14
N/C(=N\N=C\c1ccc(Cl)cc1)N/N=C/c1ccc(Cl)cc1 [Robenidine Hydrochoride] | 18.1
CN1CCOC(c2ccccc2)c2ccccc2C1 (stereo not given) [Nefopam HCl] | -0.19
CONC(=O)Nc1ccc(-c2sc3c(c2CN(C)C)c(=O)n(-c2ccc(OC)nn2)c(=O)n3Cc2c(F)cccc2F)cc1 [Relugolix] | 0.58
C[C@]12CCC(=O)C=C1[C@@H]1C[C@@H]1[C@H]1[C@@H]3[C@@H]4C[C@@H]4[C@@]4(CCC(=O)O4)[C@@]3(C)CC[C@@H]12 [Drospirenone] | -0.05
CNCCCN1c2ccccc2CCc2ccccc21 [Desipramine Hydrochloride] | -0.78
NNc1nncc2ccccc12 [Hydralazine HCl] | -0.64
CNCC[C@H](Oc1cccc2ccccc12)c1cccs1 [Duloxetine HCl] | 0.03
CN[C@H](CC(C)C)C(=O)N[C@H]1C(=O)N[C@@H](CC(N)=O)C(=O)N[C@H]2C(=O)N[C@H]3C(=O)N[C@H](C(=O)N[C@H](C(=O)O)c4cc(O)cc(O)c4-c4cc3ccc4O)[C@H](O)c3ccc(c(Cl)c3)Oc3cc2cc(c3O[C@@H]2O[C@H](CO)[C@@H](O)[C@H](O)[C@H]2O[C@H]2C[C@](C)(N)[C@H](O)[C@H](C)O2)Oc2ccc(cc2Cl)[C@H]1O [Vancomycin HCl] | -0.53
O=C(O)c1cc(=O)c2c(OCC(O)COc3cccc4oc(C(=O)O)cc(=O)c34)cccc2o1 [Disodium Cromoglycate] | -0.81
N[C@@H](CCC(=O)O)C(=O)O [(S)-Glutamic acid] | 0.06
O=C(Nc1cccc(C2=NCCN2)c1)Nc1cccc(C2=NCCN2)c1 [Imidocarb dipropionate] | 0.13
CC1=C(C(=O)OC(C)C)C(c2cccc([N+](=O)[O-])c2)C(C(=O)OC2CN(C(c3ccccc3)c3ccccc3)C2)=C(N)N1 (stereo not given) [Azelnidipine] | -0.49
CC[C@H]1OC(=O)C[C@@H](O)[C@H](C)[C@@H](O[C@@H]2O[C@H](C)[C@@H](O)[C@H](N(C)C)[C@H]2O)[C@@H](CCN2C[C@H](C)C[C@H](C)C2)C[C@@H](C)C(=O)/C=C/C(C)=C/[C@@H]1CO[C@@H]1O[C@H](C)[C@@H](O)[C@@H](OC)[C@H]1OC [Tilmicosin] | 0.67
COC(=O)Nc1nc2cc(C(=O)c3ccc(F)cc3)ccc2[nH]1 [Flubendazole] | -0.02
CCC[S+]([O-])c1ccc2[nH]c(NC(=O)OC)nc2c1 (stereo not given) [Albendazole Oxide] | -1.11

Structure (SMILES) | z-score of subpopulation abundance
Nc1ccc(S(=O)(=O)c2ccc(N)cc2)cc1 [Dapson] | 0.06
CN1CC(=O)N2[C@H](c3ccc4c(c3)OCO4)c3[nH]c4ccccc4c3C[C@@H]2C1=O [Tadalafil] | 1.5
CCCCOc1ccc(CC(=O)NO)cc1 [Bufexamac] | -1.25
CN1C2CCC1CC(OC(=O)C(O)c1ccccc1)C2 (stereo not given) [Homatropine Bromide] | 0.14
C#C[C@]1(O)CC[C@H]2[C@@H]3CCc4cc(OC5CCCC5)ccc4[C@H]3CC[C@@]21C [Quinestrol] | 0.63
Nc1nc2[nH]cc(CCc3ccc(C(=O)N[C@@H](CCC(=O)O)C(=O)O)cc3)c2c(=O)[nH]1 [Pemetrexed Disodium Hydrate] | 3.48
c1ccc2[nH]c(-c3cscn3)nc2c1 [Thiabendazole] | -0.43
CCC[C@@H]1C[C@@H](C(=O)N[C@@H]([C@H]2O[C@H](SC)[C@H](O)[C@@H](O)[C@H]2O)[C@H](C)Cl)N(C)C1 [Clindamycin HCl] | 0.72
NC[C@H]1O[C@H](O[C@H]2[C@H](O)[C@@H](O[C@H]3O[C@H](CO)[C@@H](O)[C@H](N)[C@H]3O)[C@H](N)C[C@@H]2N)[C@H](O)[C@@H](O)[C@@H]1O [Kanamycin sulfate] | -0.1
Nc1ccc(S(=O)(=O)Nc2ccnn2-c2ccccc2)cc1 [Sulfaphenazole] | 0.07
Nc1nc2ccc(OC(F)(F)F)cc2s1 [Riluzole] | 0.8
CO/N=C(\C(=O)N[C@@H]1C(=O)N2C(C(=O)O)=C(CSc3nnnn3C)CS[C@H]12)c1csc(N)n1 [Cefmenoxime hydrochloride] | -0.52
C[C@]12CC[C@@H]3c4ccc(OS(=O)(=O)O)cc4CC[C@H]3[C@@H]1CCC2=O [Estropipate] | -0.39
CC[C@@H]([C@H](C)O)n1ncn(-c2ccc(N3CCN(c4ccc(OC[C@@H]5CO[C@@](Cn6cncn6)(c6ccc(F)cc6F)C5)cc4)CC3)cc2)c1=O [Posaconazole] | 12.3
CC[C@H](C)C(=O)O[C@H]1C[C@H](O)C=C2C=C[C@H](C)[C@H](CC[C@@H](O)C[C@@H](O)CC(=O)O)[C@H]21 [Pravastatin] | -0.51
CC[N+](CC)(CC)CC [Tetraethylammonium bromide] | 1.04
Cc1cc(NS(=O)(=O)c2ccc(N)cc2)nc(C)n1 [sulfaisodimidine] | 0.48
COc1ccnc(C[S+]([O-])c2nc3cc(OC(F)F)ccc3[nH]2)c1OC (stereo not given) [Pantoprazole] | 0.7
CNCCCC1c2ccccc2C=Cc2ccccc21 [Protriptyline hydrochloride] | -0.01
CO[C@H]1C[C@@H]2CC[C@@H](C)[C@@](O)(O2)C(=O)C(=O)N2CCCC[C@H]2C(=O)O[C@H]([C@H](C)C[C@@H]2CC[C@@H](OCCO)[C@H](OC)C2)CC(=O)[C@H](C)/C=C(\C)[C@@H](O)[C@@H](OC)C(=O)[C@H](C)C[C@H](C)/C=C/C=C/C=C/1C [Everolimus (RAD001)] | 24
